Measurements reported in PubChem BioAssay AID743330 (NMMLSC, 2014).
Active and inactive are the calls of the source. The rule behind the calls is not given here.

System: Cdc42 mutant
Assay: GTPase panel EC50 shift with labeled GTP level, profiling panel, mechanism study, biochemical, four GTPases, bead flow cytometry (AID 743330)
Settings: bead-based flow cytometry, fluorescent GTP binding to GTPases

SMILES	EC50
CC1(C)Cc2c(sc(NC(=S)NC(=O)c3ccc(F)cc3)c2C(=O)O)CO1	54 nM (active)
CCC1(C)Cc2c(sc(NC(=S)NC(=O)c3ccccc3)c2C(=O)O)CO1 (configuration not stated)	4 nM (active)
